One assay concerns DIO2 (gene 1734). Briefly: CCTE_GLTED_hDIO2: CCTE's human Deiodinase 2 (DIO2) Inhibition Assay, Great Lakes Toxicology and Ecology Division (GLTED) Lab (AID 2284050; active means hit-call score of the fitted dose curve at least 0.9, where 1 is the maximum). The gist of the method:
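Readout: absorbance from Sandell-Kolthoff detection of free iodide released by human DIO2 during a 3 h incubation with chemical. Cell-free format, n=3; activity fitted relative to DMSO negative control.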

Assay [1] is described as follows: CCTE_Shafer_MEA_dev_per_burst_interspike_interval: CCTE's Neural Network Formation Assay for Burst Interspike Interval, Shafer Lab (AID 2284044).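 Further: mean spike spacing inside bursts as AUC over recordings on days 5 7 9 12.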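 On AC50: potency for a decrease of within-burst interspike interval below DMSO level.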 The gist of the method: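 Neurons from rat cortex plated onto PEI-coated MEA wells with laminin […] at 1.5 x 10^5 cells/well, then treated from day 0. Media and compound fully replaced on DIV 5 and 9. Extracellular spontaneous firing recorded four times; interspike interval per burst summarised as AUC.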

The nature of assay [2]: CCTE_Shafer_MEA_dev_burst_duration_mean: CCTE's Neural Network Formation Assay for Mean Burst Duration, Shafer Lab (AID 2284045).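 On AC50: curve fitted for loss meaning shorter burst duration than DMSO.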 The gist of the method:
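Network-formation assay in primary rat cortical neurons; treatment spans twelve days of development. Mean burst duration per well is integrated by trapezoidal AUC and fitted in the loss-of-signal direction against DMSO baseline.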

Assay [3] can be described thus: CCTE_Shafer_MEA_dev_interburst_interval_mean: CCTE's Neural Network Formation Assay for Mean Interburst Interval, Shafer Lab (AID 2284046).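 Further: well-mean interburst interval of bursting electrodes as AUC over four recording days; curve fitted for decrease in interburst interval relative to DMSO.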 In short, it runs like this: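 Recordings on days 5, 7, 9 and 12 give well-mean interburst interval across actively bursting electrodes, summarized as area under the curve. Cultures: rat cortical neurons, continuous exposure from day 0, compound renewed at feeds; decrease analyzed versus DMSO.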

Assay [4] in a line: CCTE_Shafer_MEA_dev_inter_network_spike_interval_mean: CCTE's Neural Network Formation Assay for Mean Inter-network Spike Interval, Shafer Lab (AID 2284047). In short, it runs like this:
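Primary rat cortical neurons on 16-electrode MEA wells, exposed from plating day 0 through DIV 12, compound renewed at DIV 5 and 9 media changes. Mean interval between network-spike peaks recorded DIV 5, 7, 9, 12; collapsed as trapezoidal AUC, fitted downward versus DMSO.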

Assay [5] can be described thus: CCTE_Shafer_MEA_dev_network_spike_number: CCTE's Neural Network Formation Assay for Number of Network Spikes, Shafer Lab (AID 2284048).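 Further: synchronized bursts across electrodes counted on days 5 7 9 12 and integrated as AUC.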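 On AC50: fit as a loss of signal meaning fewer network spikes than DMSO.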 In short, it runs like this: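 Extracellular recordings from 16-electrode wells track network formation in rat cortical cultures under continuous treatment from plating. The endpoint is network spike number, expressed as AUC across DIV 5–12 relative to DMSO vehicle.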

Assay [6] can be described thus: CCTE_Shafer_MEA_dev_spike_duration_mean: CCTE's Neural Network Formation Assay for Mean Spike Duration, Shafer Lab (AID 2284051).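 Further: mean network spike duration pooled as area under curve over DIV 5 to 12 recordings.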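 On AC50: potency for a decrease in mean network spike duration versus DMSO.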 The gist of the method:
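Primary rat cortical neurons on 16-electrode MEA wells (PEI-coated, laminin in plating drop), exposed from plating through DIV 12 with compound renewed at DIV 5 and 9. Mean network-spike duration recorded DIV 5, 7, 9, 12; trapezoidal AUC across days, DMSO baseline.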

Assay [7] is described as follows: CCTE_Shafer_MEA_dev_network_spike_duration_std: CCTE's Neural Network Formation Assay for Standard Deviation of Network Spike Duration, Shafer Lab (AID 2284052).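 Further: area under curve of spike duration SD across recording days 5 to 12; hits are decreases in network spike duration SD versus DMSO vehicle.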 In short, it runs like this:
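Primary rat cortical neurons on PEI-coated 16-electrode MEA wells, exposed from plating day 0 through day 12 with compound renewed at DIV 5 and 9. Network spike duration SD recorded on days 5, 7, 9, 12, collapsed as trapezoidal AUC; loss-of-signal fit versus DMSO.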

Assay [8] in a line: CCTE_Shafer_MEA_dev_per_network_spike_spike_number_mean: CCTE's Neural Network Formation Assay for Mean Number of Spikes in a Network Spike, Shafer Lab (AID 2284053). The gist of the method:
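Primary rat cortical neurons on 48-well, 16-electrode MEA plates were exposed from plating to DIV 12, with dosing renewed on DIV 5 and 9. Spikes per network spike (0.05 s peak window) were recorded on DIV 5, 7, 9 and 12 and collapsed as trapezoidal AUC versus DMSO.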

Assay [9] can be described thus: CCTE_Shafer_MEA_dev_per_network_spike_spike_percent: CCTE's Neural Network Formation Assay for Percent of Spikes in a Network Spike, Shafer Lab (AID 2284054). In short, it runs like this: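 Developing networks of rat cortical neurons are dosed at day 0 and recorded extracellularly four times up to day 12. The endpoint is the area under the curve of percent spikes in network spikes, fitted in the negative direction relative to DMSO.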

Calls of active or inactive are those of the source. How the source made its calls, unless noted: active means hit-call score of the fitted dose curve at least 0.9, where 1 is the maximum; inactive means score below 0.9.

Consider `N#CCC#N`, for which the AC50 with DIO2 (gene 1734) was 48.8 µM (active).
With `C=CCOC(F)(C(F)(F)F)C(F)(F)F`, the compound was called inactive in assay [1], in assay [2], in [3], in [4], in [5] and in assay [6]. The result in assay [7], in assay [8] and in assay [9] was inactive.
Consider `NC(=O)c1ccc(N)nc1`, for which the AC50 in assay [1] was 8.19 µM (active); in assay [2], 8.66 µM (active); in assay [3], 3.16 µM (active); in assay [5], 7.35 µM (active); in assay [6], 7.59 µM (active); in [7], 7.69 µM (active). In addition, the figures for the AC50 in assay [8] and in [9] were 4.19 µM (active) and 6.23 µM (active), respectively. The call in assay [4] was inactive.
Consider `OC(Cc1ccccc1Cl)(Cn1[nH]cnc1=S)C1(Cl)CC1` (stereo unspecified), for which the AC50 was 11.2 µM (active) in [1]; 82.5 µM (active) in [3]; 24.4 µM (active) in assay [5]; 33.6 µM (active) in [6]; 23.6 µM (active) in assay [8]; 82.3 µM (active) in assay [9]. Besides, the compound was called inactive in assay [2], in assay [4] and in [7].
As for `O=S(=O)(F)C(F)(F)C(F)(F)C(F)(F)C(F)(F)F`, the compound was called inactive in assay [1], in [2], in assay [3], in assay [4], in assay [5] and in assay [6]. The result in [7], in assay [8] and in assay [9] was inactive.
`CS(=O)(=O)c1ccc(C(=O)C2C(=O)CCCC2=O)c(Cl)c1COCC(F)(F)F`: the call in assay [1], in assay [2], in assay [3], in assay [4], in assay [5] and in assay [6] was inactive. Besides, the result in assay [7], in assay [8] and in assay [9] was inactive.
For `O=[N+]([O-])c1ccc(Cl)c([N+](=O)[O-])c1`, the AC50 in the assay on DIO2 (gene 1734) was 30.3 µM (active).
Regarding `Cc1cc(C(F)(C(F)(F)F)C(F)(F)F)ccc1NC(=O)c1cccc(I)c1C(=O)NC(C)(C)CS(C)(=O)=O`, the call in assay [1], in [2], in assay [4], in assay [5] and in assay [7] was inactive. In addition, the AC50 in [3] was 6.7 µM (active); in assay [6], 11.3 µM (active); in [8], 17.4 µM (active); in assay [9] it was 20.9 µM (active).
In the case of `C=CC(F)(C(F)(F)F)C(F)(F)C(F)(F)F` (stereo unspecified), the result in [1], in [2], in assay [3], in assay [4], in [5] and in [6] was inactive. In addition, the compound was called inactive in assay [7], in assay [8] and in [9].
In the case of `CCOCn1c(-c2ccc(Cl)cc2)c(C#N)c(Br)c1C(F)(F)F`, the AC50 was 1.61 µM (active) in assay [1]; 2.71 µM (active) in assay [2]; 6.29 µM (active) in assay [3]; 7.36 µM (active) in [5]; 6.23 µM (active) in assay [6]; 1.64 µM (active) in [7]. The concentration at half-maximal activity (AC50) is 6.48 µM (active) in assay [8] and 10.8 µM (active) in assay [9]. In assay [4], the compound was called inactive.
With `CC1(C)[C@H](C(=O)O[C@H](C#N)c2cccc(Oc3ccccc3)c2)[C@@H]1/C=C(\Cl)C(F)(F)F`, the compound was classed as inactive in [1], in assay [2], in assay [3], in assay [4] and in assay [7]. Further, the AC50 is 1.35 µM (active) in assay [5], 12.9 µM (active) in assay [6], 12.9 µM (active) in assay [8] and 3.67 µM (active) in [9].
In the case of `O=C1c2ccccc2C(=O)C1C(=O)C(c1ccccc1)c1ccc(Cl)cc1` (stereo unspecified), the AC50 in the assay with DIO2 (gene 1734) was 91.9 µM (active).
Take `FC(F)OCC(F)(F)C(F)(F)F`: the result in [1], in assay [2], in assay [3], in assay [4], in [5] and in assay [6] was inactive. The result in [7], in assay [8] and in [9] was inactive.
For `CNC(=O)CSP(=O)(OC)OC`, the result in [1], in assay [2], in assay [3], in assay [4], in [5] and in assay [6] was inactive. Besides, the compound was called inactive in assay [7], in [8] and in assay [9].
For `Cc1ccccc1OP(=O)(Oc1ccccc1C)Oc1ccccc1C`, the compound was called inactive in [1], in assay [2], in [4], in assay [5] and in assay [7]. Moreover, the AC50 in assay [3] is 15 µM (active); in assay [6], 21.4 µM (active); in assay [8] it was 20.3 µM (active); in assay [9], 19.4 µM (active).
With `CC(C)[C@@H](Nc1ccc(C(F)(F)F)cc1Cl)C(=O)OC(C#N)c1cccc(Oc2ccccc2)c1` (stereo partly specified), the call in assay [1], in assay [2], in [3], in [4], in assay [5] and in [7] was inactive. In addition, the compound was classed as inactive in assay [8]. Further, the figures for the AC50 in assay [6] and in assay [9] were 25.8 µM (active) and 14.5 µM (active), respectively.
On to `CC(F)(F)CC(F)(F)F`, for which the outcome in [1], in [2], in assay [3], in assay [4], in assay [5] and in [6] was inactive. Moreover, the result in assay [7], in assay [8] and in [9] was inactive.
As to `CC(=Cc1ccccc1)[N+](=O)[O-]`, the AC50 in the assay on DIO2 (gene 1734) is 41.8 µM (active).
As to `CCCCCCCCCCCCc1cccc(S(=O)(=O)O)c1`, the AC50 with DIO2 (gene 1734) was 90.4 µM (active).
`CC(=O)C(F)(F)C(F)(F)F`: the result in [1], in [2], in assay [3], in assay [4], in [5] and in assay [6] was inactive. Also, the call in assay [7], in [8] and in assay [9] was inactive.
`O=S1(=O)OC(c2cc(Br)c(O)c(Br)c2)(c2cc(Br)c(O)c(Br)c2)c2ccccc21`: in the assay with DIO2 (gene 1734), the AC50 was 36.4 µM (active).

One may read the AC50 as the concentration giving half of the maximal activity seen.

(Values after PubChem BioAssay (EPA / NIEHS).)
